Assay outcomes deposited in PubChem BioAssay by National Center for Advancing Translational Sciences (NCATS).
D1 ag: agonists of human D1 dopamine receptor; P21728; HEK293 T-REx D1 cells, calcium flux, agonist mode; activation, % at 2 µM; 360,000 compounds, 1% hits; AID 504660
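Tetracycline-induced HEK293 TREx D1 cells, force-coupled to calcium signalling, were dye-loaded with a no-wash calcium kit. Compound was pin-added after a 10 s baseline. Fluorescence was read kinetically at 1 cycle/s for 180 s, with calcium rises flagged as agonism.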
D1 antagonist: human D1 dopamine receptor antagonism; 360,000 compounds, 3.2% hits; activity change, negative = inhibition, % at 10 µM; AID 504652; P21728; HEK293 TREx D1 cells, calcium flux, dopamine EC80; stronger effect = lower value; in the data active = activity change below about -30%
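HEK293 T-REx cells expressing inducible, force-coupled D1 receptor; no-wash Ca dye, 30–90 min RT. Cmpd → 180 s read at 1 Hz → EC80 DA → 180 s read.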
TRHR ag: agonists of human TRH receptor; P34981; TRHR cells, calcium flux fluo-8, FDSS agonist mode; activation, % at 2 µM; 360,000 compounds, 0.18% hits
Target sequence (P34981 whole entry, looked up): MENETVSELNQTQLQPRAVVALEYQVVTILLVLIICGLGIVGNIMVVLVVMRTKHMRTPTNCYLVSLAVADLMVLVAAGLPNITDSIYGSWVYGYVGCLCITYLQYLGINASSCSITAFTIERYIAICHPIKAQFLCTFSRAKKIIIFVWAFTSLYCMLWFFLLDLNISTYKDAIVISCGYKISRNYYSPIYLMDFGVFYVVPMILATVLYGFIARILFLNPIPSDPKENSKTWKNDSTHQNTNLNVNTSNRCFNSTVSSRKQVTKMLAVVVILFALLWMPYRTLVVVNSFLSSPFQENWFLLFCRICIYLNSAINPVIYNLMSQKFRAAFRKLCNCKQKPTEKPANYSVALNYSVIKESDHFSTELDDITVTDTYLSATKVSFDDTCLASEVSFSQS
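TRHR-expressing cells, plated overnight in medium with 10% serum, were loaded with fluo-8 calcium dye at room temperature. After a 10 s baseline, library compound was pin-added and calcium release was recorded kinetically (ex 480/em 530) as agonist response.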
TRHR PAM: TRH receptor (human) allosteric enhancement; AID 493056; 360,000 compounds, 0.66% hits; P34981; enhancement, % at 2 µM; TRHR cells, fluo-8 calcium fluorescence, EC20 TRH enhancement; in the data active = enhancement above about 30%
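Enhancer read-out: after compound pinning and an initial kinetic agonist-mode read, an EC20 of TRH (10 nM final) was injected and fluo-8 calcium signal (Ex 480/Em 530) followed at 1 s/cycle for 100 cycles in TRHR-expressing cells.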
D1 PAM: enhances dopamine response at the human D1 receptor. HEK293 TREx D1 cells, calcium flux, dopamine EC20 potentiation. AID 504651. P21728. 360,000 compounds, 0.036% hits. potentiation, % at 10 µM; in the data active = potentiation above about 30%
Of the large screens only hits and unclear results are named; the others gave an inactive call; ! = repeats disagree. A selection: hits, their analogues and other compounds. The true share with any hit is near 4.7%. Cut-off read from the data, not from the text of the source, unless noted: active = activation above about 30%; inactive = the rest.

O=C(NCCN1CCOCC1)c1ccc2c(c1)N(Cc1cccc(F)c1)C(=O)c1ccccc1S2	none
CC(C)[C@H](NC(=O)[C@@H]1Cc2ccccc2CN1C(=O)OC(C)(C)C)C(=O)NCc1ccco1	none
O=C1NC2(CCCCCC2)C(=O)N1Cc1ccccc1F	D1 antagonist -33
N#C/C(=C\c1ccc[nH]1)S(=O)(=O)c1ccccc1	D1 antagonist -32
COc1cccc(NC(=O)C(C)n2c(=O)cc(C(F)(F)F)c3c(C)nn(C)c32)c1 (stereo not given)	none
COc1ccc(CNc2nc3ccccc3n2C)c(OC)c1	D1 antagonist -40
COC(=O)N/N=C/C1=CCC2CC1C2(C)C (stereo not given)	none
Cn1cc(S(=O)(=O)N2CCN(c3ccccc3F)CC2)c(=O)n(C)c1=O	none
COc1ccc(CNC(=O)c2ccc(CS(=O)(=O)c3ccccc3C)o2)cc1	none
CC(Nc1cc(N2CCNCC2)ccc1[N+](=O)[O-])c1ccccc1 (stereo not given)	D1 ag 42
COc1cc(/C=N/O)cc(Cl)c1OC	D1 ag 89
O=C(NCc1ccccc1)C1CCCN1C(=O)Nc1ccccc1[N+](=O)[O-] (stereo not given)	D1 antagonist -30.9
CCOc1ccc(N2CC(c3nc4ccccc4n3CCOc3ccccc3)CC2=O)cc1 (stereo not given)	none
Cc1cc(C)cc(NC(=O)CCC(=O)N2CCSc3ccccc32)c1	D1 antagonist -58.1!
COc1ccc(C)cc1NC(=O)c1cccc(-c2ccc(OC(C)=O)cc2)c1	none (no result: D1 PAM)
Cc1ccccc1NS(=O)(=O)c1ccc2[nH]c(=O)[nH]c2c1	TRHR PAM 30
COc1ccc(CNC(=O)COC(=O)CO/N=C(\C)c2ccc3c(c2)OCO3)cc1	D1 antagonist -33
CC(=O)c1cccc(NC(=O)COC(=O)[C@@H](NC(=O)OCc2ccccc2)C(C)C)c1	D1 antagonist -95
FC(F)(F)COc1cc(-c2nnc(SCc3ccccc3)n2Cc2ccco2)cc(OCC(F)(F)F)n1	D1 ag 32
Cc1ccc(CN2CCC(CNC(=O)c3ccc(NC(=O)C4=CSCCO4)cc3)CC2)cc1	D1 antagonist -30.0
COc1ccc(-n2c(=O)c3c4c(sc3n(Cc3c(F)cccc3Cl)c2=O)CN(C(C)=O)CC4)cc1OC	none
CCNc1cccc2c1C(=O)N(C)C2=O	none
O=C(NCCN1CCN(c2cccc(Cl)c2)CC1)C1COc2ccccc2C1 (stereo not given)	D1 antagonist -86
CC(=O)c1cccc(NC(=O)c2nc3ccccc3n(C)c2=O)c1	none
COc1cccc(-n2c(SCc3ccccc3C)nc3c([nH]c4ccccc43)c2=O)c1	none
O=[N+]([O-])c1ccc(/C=N/Nc2ccc3ccccc3c2)o1	D1 ag 39.9
O=C(CCN1C(=O)COc2ccccc21)NCCCN1CCN(c2ccccc2F)CC1	D1 antagonist -39.8
CCOc1ccc(N2C(=O)CN(C)C2=S)cc1	none
Cc1ccc(NC(=O)CCS(=O)(=O)c2ccc(Br)s2)cc1	D1 antagonist -53
C=CCc1ccc(OCC(O)CN2CCN(Cc3ccc(Cl)cc3)CC2)c(OC)c1 (stereo not given)	D1 ag 43
O=C(c1ccco1)N1CCN(CC(O)COc2ccc3oc4ccccc4c3c2)CC1 (stereo not given)	D1 antagonist -35
O=C(Cc1ccccc1)N1CCN(C(=O)c2ccco2)CC1	none
O=C(NCc1ccco1)c1ccc2c(c1)N(Cc1c(F)cccc1Cl)C(=O)c1ccccc1S2	none
c1ccc(CN2C3=NCCCN3c3ccccc32)cc1	none
Cc1ccc(S(=O)(=O)CNC(=S)c2ccc3ccccc3c2)cc1	none
CCc1nnc(NC(=O)c2ccc(OC)cc2OC)s1	D1 antagonist -30.2
O=C(NCc1ccccc1)/C(=C\c1ccc([N+](=O)[O-])cc1)NC(=O)c1ccco1	none
CCn1c(N2CCN(C(=S)NCC(C)C)CC2)nc2ccccc21	none
Cc1ccc(CNC(=O)CN2N=C(c3ccc(C)cc3)CCC2=O)cc1	none
O=C(Cn1c(=O)c2cccn2c2cccnc21)NCc1ccccc1F	none
COC(=O)c1ccccc1NC(=O)CSc1nc(-c2ccccc2)cc(C(F)(F)F)n1	D1 antagonist -42
O=S(=O)(NCC(c1ccco1)N1CCN(c2ccc(F)cc2)CC1)c1ccc(F)cc1 (stereo not given)	D1 antagonist -34
CCOC(=O)c1[nH]c(C)c(CCC(=O)Nc2cc(C)ccc2OC)c1C	none
CC(=O)Nc1ccc(OCC(O)Cn2cccn2)cc1 (stereo not given)	D1 antagonist -34.9
CN(C(=O)CC1C(=O)NCCN1Cc1ccc(F)c(F)c1)C1CCOCC1 (stereo not given)	D1 antagonist -42
CCCN(CCC)c1cc(C)nc2nc(-c3ccc(Cl)cc3)nn12	none
O=C(Nc1ccc(OC(F)(F)F)cc1)Nc1cccc([N+](=O)[O-])c1	D1 ag 30, D1 antagonist -47
CCSc1ncc(Cl)c(C(=O)Nc2ccc(S(=O)(=O)N3CCCCC3)cc2)n1	none
O=C1C(Cl)=C(Nc2ccc(F)cc2)C(=O)N1CCc1ccccc1	D1 antagonist -35
Cc1ccc2nc(-c3ccco3)c(Nc3ccc4c(c3)OCCO4)n2c1	none
COc1ccc(C(=O)NC(=S)Nc2cccc(S(=O)(=O)N3CCOCC3)c2)cc1	none
O=c1c(N2CCCCC2)csc2ccc(F)cc12	D1 antagonist -75
COc1ccc(NS(=O)(=O)c2ccc(N3CCCCS3(=O)=O)cc2)cc1Cl	D1 antagonist -30
Cc1ccc(N2CC(NC(=O)C(=O)c3c[nH]c4ccccc34)CC2=O)cc1 (stereo not given)	none (no result: D1 antagonist)
CC(=O)c1ccc(OCc2cc(C(=O)N3CCCCCCC3)no2)cc1	D1 antagonist -38
CC(=O)NC1=NN(C(C)=O)C(C)(c2cccnc2)S1 (stereo not given)	D1 antagonist -46
C=CCOc1ccc(Br)cc1CNC(C)(C)CO	D1 antagonist -42
Cc1cccc(C(=O)N2CCc3cc(CNC(=O)c4ccc(Br)o4)ccc32)c1	none
COc1ccccc1NC(=O)CSc1n[nH]c(Cc2ccccc2)n1	none
O=C(Nc1ccc(Oc2cccnc2)cc1)C1CCN(Cc2ccccc2)CC1	none
O=C(NCc1ccc(Cl)cc1)C1CCN(c2ncnc3c2nc2n3CCCCC2)CC1	none
O=C1Nc2ccc(Cl)cc2C12Nc1ccccc1-c1nnc(SCc3ccccc3F)nc1O2 (stereo not given)	D1 antagonist -44.9
COc1ccc(-n2nc(C(=O)O)c(=O)n(C)c2=O)cc1	none
